From PubChem BioAssay AID686979 (National Center for Advancing Translational Sciences (NCATS), 2013)
Among all 420,000 compounds or so, about 50,000 (12%) were called active. Entries that show only a call come without a potency. Roughly 26% stayed inconclusive and do not appear here. Calls come from the whole dose curve; as a rule, active = well fitted inhibition curve with a large enough effect; inconclusive = small, poorly fitted or top-dose-only effect; inactive = flat fitted curve, though single readings scatter. Only a selection was taken, and actives are over-represented in it overall.

Experiment: qHTS for Inhibitors of human tyrosyl-DNA phosphodiesterase 1 (TDP1): qHTS in cells in presence of CPT; note: nearly all actives have a fitted effect of over 55% in size
Conditions: chicken DT40 Tdp1-/-;hTDP1 cells + 20 nM CPT, ATP luminescence, 48 h; series mostly up to 46.2 µM
Method in brief: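 Chicken DT40 Tdp1-/- cells stably complemented with human TDP1 were seeded at 400 cells/well in medium containing 20 nM camptothecin, exposed to pin-transferred compounds, and grown at 37 °C for at least 48 hr. Viability was read as ATP luminescence.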
Potency is the fitted concentration of half-maximal effect.

SMILES	Potency
CCCC[C@@H]1CN=C(N)N1CCCC	9.2 µM (active)
COc1ccc(S(=O)(=O)N2CCCCC2)cc1C(=O)NC1CCS(=O)(=O)C1 (configuration not stated)	inactive
CCCNC(=O)COc1coc(CN2CCN(Cc3ccccc3)CC2)cc1=O	inactive
CC1CC1C(=O)OCC(=O)Nc1cccc(F)c1 (configuration not stated)	inactive
CC(NC(=O)c1cc(=O)[nH]c2ccccc12)c1ccc(F)cc1F (configuration not stated)	inactive
CCCCNC(=O)CSc1nnc(-c2ccco2)n1C	inactive
O=C(COc1ccc(Br)cc1)OCC(=O)c1ccc[nH]1	inactive
COn1c(-c2ccc(Cl)cc2Cl)nc2ncccc21	inactive
COc1ccccc1CN1CC(C(=O)NCCc2cn[nH]c2)CCC1=O (configuration not stated)	inactive
CCC(=O)N(Cc1ccccc1)c1ccccn1	inactive
CCOC(=O)C1CCCN(C(=O)CSc2nnc3nc(C)cc(C)n23)C1 (configuration not stated)	25.9 µM (active)
CCC1SC(CC)C(=O)N(CC(=O)NC2CCCCC2)C1=O (configuration not stated)	inactive
Cc1ccc(-c2nc3ccccn3c2Nc2c(C)cccc2C)o1	16.4 µM (active)
COc1cc(C(=O)NCc2nnc(SCC(=O)Nc3nc4ccc(C)cc4s3)o2)cc(OC)c1OC	4.11 µM (active)
Cc1cc(S(=O)(=O)Nc2ccc(C(=O)NCC(c3ccco3)N3CCCC3)cc2)ccc1F (configuration not stated)	inactive
O=C(c1cc(S(=O)(=O)N2CCOCC2)ccc1Cl)N1CCOCC1	inactive
Cc1ccc(C(=O)Oc2ccc(C(=S)N3CCOCC3)cc2)cc1	inactive
CCN(C[C@H]1N[C@@](CC)(C(=O)OC)[C@H]2C(=O)N(C)C(=O)[C@@H]12)C(=O)Nc1ccc(F)cc1	inactive
CC(=O)Nc1ccc(-c2csc(NC=C3C(=O)OC(C)(C)OC3=O)n2)cc1	inactive
COC(=O)c1cccc(NC(=O)c2cccc(N3C(=O)CCC3=O)c2)c1	inactive
CCOc1ccc(NS(=O)(=O)c2ccc(C(=O)NCC3CCCO3)cc2)cc1 (configuration not stated)	inactive
COc1cccc(/C=C2\Sc3ccc(C(=O)NCC4CCCO4)cc3N(C)C2=O)c1 (configuration not stated)	18.4 µM (active)
COc1cc(C(=S)NC2CCCCC2)ccc1O	inactive

SMILES	Potency
Cc1ccc(NC(=O)CCNC(=O)c2ccc([N+](=O)[O-])cc2)cc1S(=O)(=O)N1CCOCC1	inactive
CSc1cccc(NC(=O)C2CCCN2S(=O)(=O)c2ccc3c(c2)CCC(=O)N3)c1 (configuration not stated)	inactive
O=C(NCC(=O)N1CCN(c2ccccc2F)CC1)c1cccs1	inactive
COc1ccc(NC(=O)Cn2c(=O)n(Cc3ccc(C(=O)NCc4ccccc4Cl)cc3)c(=O)c3ccccc32)cc1	inactive
COc1ccccc1C(=O)NCCC(=O)N(C)Cc1cccnc1	inactive
Cc1ccc(C)c(C(C)NC(=O)C2CCCO2)c1 (configuration not stated)	inactive
NS(=O)(=O)c1ccc(CNC(=O)c2cccc(Oc3ccccc3)c2)cc1	inactive
CCNC(=S)N1CCN(CCN=CC2=C(O)CC(C)(C)CC2=O)CC1	inactive
C=CC(C1=CC(=O)C=CC1=O)c1ccc(O)cc1 (configuration not stated)	1.64 µM (active)
COc1ccc(OC)c(NC(=O)c2cccc(S(=O)(=O)N3CCN(C(C)=O)CC3)c2)c1	inactive
CC1(C)Cc2cccc(OCC(=O)NCc3ccccc3)c2O1	inactive
COc1ccc(C2(C)NC(=O)N(CC(=O)c3ccc4c(c3)OCO4)C2=O)cc1 (configuration not stated)	inactive
CCOC(=O)c1ccc(NC(=O)CCn2c(=O)oc3ccccc32)cc1	inactive
CC(C)c1ccc(C(=O)OC2CCOC2=O)cc1 (configuration not stated)	inactive
CCc1cccc(C)c1NS(=O)(=O)c1c(C)nc2sccn2c1=O	inactive
CCCCNC(=O)Nc1c(C)cc(SC#N)cc1C	18.4 µM (active)
O=c1ccc(S(=O)(=O)N2CCCC2)cn1Cc1nc(-c2ccccc2)no1	inactive
COc1cccc(-c2cc(C(=O)N/N=C/c3ccc(OC)c(COC(C)=O)c3)c3ccccc3n2)c1	8.2 µM (active)
CC(=O)Nc1ccc(NC(=O)CSCc2cnn(-c3ccccc3)c2-n2cccc2)cc1	inactive
CSCCC(NS(=O)(=O)c1ccc2c(c1)oc(=O)n2C)C(=O)NCc1ccccc1 (configuration not stated)	inactive
CC(C)CC(=O)Nc1ccc(Cc2ccncc2)cc1	inactive
Cc1ccc(C(=O)Nc2nc3ccc(Cl)cc3s2)o1	inactive
CSc1ccccc1NC(=O)COC(=O)CCCOc1ccc(C)cc1	inactive

SMILES	Potency
COc1ccccc1C(=O)NC(=O)COC(=O)C1CC1	inactive
Cc1ccc(C(=O)N/C(=C/c2cccnc2)C(=O)O)cc1	inactive
COc1cccc(-n2c(N)cc(=O)nc2SCC(=O)Nc2cc(C)on2)c1	inactive
FC(F)(F)c1cccc(Nc2ncnc3ccccc23)c1	11.6 µM (active)
Cc1ccc(S(=O)(=O)N(Cc2nc(-c3ccc(Cl)cc3)no2)C2CCCCC2)cc1	16.4 µM (active)
CN(C)CCCOc1ccc(-c2ccc3nccn3c2)cn1	inactive
CCOC(=O)c1ccc2c(c1)nc(C)n2CC	inactive
NC(N)=Nc1nc(-c2ccccc2)c2cc(Cl)ccc2n1	16.4 µM (active)
OCC[C@H]1C[C@H](O)[C@@H](O)[C@]2(Cc3ccccc3CO2)O1	inactive
O=C(Cc1ccc(Br)cc1)NCCN1CCOCC1	inactive
Cc1cc(C)n(-c2nc(O)cc(=O)[nH]2)n1	inactive
COc1ccc(CCNC(=O)Cc2ccc(C)cc2)cc1OC	inactive
CCC(C(=O)NC(C)(C)C)n1c(-c2ccccc2)nc2ccccc21 (configuration not stated)	20.6 µM (active)
CN(Cc1ccccn1)Cc1nc(-c2ccc(Cl)cc2)no1	inactive
CC(NCc1cccs1)C(=O)Nc1cc(Cl)cc(Cl)c1 (configuration not stated)	inactive
COCCNC(=O)c1ccc(-n2c(SCc3cccnc3)nc3ccccc3c2=O)cc1	inactive
COC(=O)c1ccccc1C(=O)NCc1nc(N2CCCC2)c2cccc(C)c2n1	inactive
Cc1ccc(O)c(NC(=O)c2cc(-c3ccco3)on2)c1	inactive
Cc1cc(Br)ccc1NC(=S)NC1CCCC1	inactive
O=C(c1cc(=O)c2ccccc2o1)N1CCN(c2ccccc2)CC1	inactive
COCCN(CCOC)S(=O)(=O)c1ccc(C(=O)Nc2nc3c(s2)CCc2ccccc2-3)cc1	9.2 µM (active)
